Inconclusive results are not listed. A call without a number means that no potency is given here. Activity calls are given as the source filed them. Calls come from the whole dose curve; as a rule, active = well fitted cell-killing curve with a large enough effect; inconclusive = small, poorly fitted or top-dose-only effect; inactive = flat fitted curve, though single readings scatter.
experiment: Cell Viability - LYMP2-008 (AID 980); details: LYMP2-008 lymphoblastoid cell viability, qHTS; series mostly up to 92.2 µM; note: nearly all actives have a fitted effect of over 60% in size
Excerpt: NIH Chemical Genomics Center [NCGC]
NIH Molecular Libraries Screening Centers Network [MLSCN]
National Institutes of Environmental Health Sciences [NIEHS]
National Toxicology Program [NTP]
We have developed a 1536-well cell-based assay for quantitative high throughput screening (qHTS) against a number of cell lines to determine in vitro cytotoxicity of small molecules. This particular assay uses a human lymphoblastoid cell line (LYMP2-008) purchased from Coriell Institute for Medical Research.
NCGC Assay Protocol Summary:
The CellTiter-Glo luminescent cell viability assay (Promega) is a homogeneous method to measure the number of viable cells in culture. The end point readout of this assay is based on quantitation of intracellular ATP, an indicator of metabolic activity, using the luciferase reaction. Luciferase catalyzes the oxidation of beetle Luciferin to oxyluciferin and light in the presence of ATP. The luminescent signal is proportional to amount of ATP present.
Using the CellTiter-Glo luminescent cell viability assay, the amount of cellular ATP was measured in the lymphoblastoid cell line with complete culture medium following compound treatment for 24 hours. The assay was performed in opaque white Kalypsys 1536-well plates. In the screen, tetraoctylammonium bromide was used as positive control. Library compounds were measured for their ability to cause acute toxicity in the cell line, as reflected by a decrease in intracellular ATP levels, in a concentration-dependent manner. […] AC50 values were determined from concentration-response data modeled with the standard Hill equation.
qHTS protocol for CellTiter Glo lymphoblastoid cellular assay
[Step] [Parameter] [Value] [Description]
1. Reagent; 5 uL; 2500 lymphoblastoid cells/well
2. Time; 5 hr; 37 C incubation
4. Controls; 23 nL; Tetraoctylammonium bromide 6.4pM to 92 uM
5. Time; 24 hr; 37 C incubation
6. Reagent; 5 uL; CellTiter Glo reagent
7. Time; 30 min; Room Temperature
8. Detection; Luminescence; Viewlux plate reader
Keywords: cell viability, cytotoxicity, lymphoblastoid cell line, luminescence, NTPHTS, NTPHTS_NCGC, NIEHS, DSSTox, MLSMR, MLSCN, NIH Roadmap, qHTS, NCGC

Question: With `CN(C)C=O` as the compound, how does the Potency read?
Answer: inactive

Question: With `Nc1ccc(S(=O)(=O)O)cc1` as the compound, how does the Potency read?
Answer: inactive

Question: For `O=S(=O)(O)c1ccccc1`, which Potency is on record?
Answer: inactive

Question: For `COC(=O)c1ccc(C=O)cc1`, which Potency is on record?
Answer: inactive

Question: Which Potency does the source give for `CC(=O)OC/C=C(\C)CCC=C(C)C` here?
Answer: inactive

Question: With `COc1c2ccoc2cc2oc(=O)ccc12` as the compound, how does the Potency read?
Answer: inactive

Question: Which Potency does the source give for `CCO[Si](CCCN)(OCC)OCC` here?
Answer: inactive

Question: Which Potency does the source give for `c1ccc2c(c1)[nH]c1ccccc12` here?
Answer: inactive

Question: Which Potency does the source give for `Cc1ccc([N+](=O)[O-])c(C)c1` here?
Answer: inactive

Question: For `CN(C)CCCCCCN(C)C`, which Potency is on record?
Answer: inactive

Question: With `C=CCc1ccc(OC)c(OC)c1` as the compound, how does the Potency read?
Answer: inactive

Question: For `O=C(O)c1ccccc1`, which Potency is on record?
Answer: inactive

Question: With `C1OCOCO1` as the compound, how does the Potency read?
Answer: inactive

Question: Which Potency does the source give for `CCCCOCCO` here?
Answer: inactive

Question: Which Potency does the source give for `Cc1cccc([N+](=O)[O-])c1C` here?
Answer: inactive

Question: Which Potency does the source give for `OCCNCCO` here?
Answer: inactive

Question: For `CCCCC(CC)CN` (stereo not given), which Potency is on record?
Answer: inactive

Question: With `Cc1ccccc1C` as the compound, how does the Potency read?
Answer: inactive

Question: Which Potency does the source give for `Clc1cc(Cl)c(Cl)cc1Cl` here?
Answer: inactive

Question: For `Clc1cc(Cl)c(Cl)c(Cl)c1Cl`, which Potency is on record?
Answer: inactive

Question: Which Potency does the source give for `ClCCCl` here?
Answer: inactive

Question: Which Potency does the source give for `CC12CCC(CC1=O)C2(C)C` (stereo not given) here?
Answer: inactive

Question: For `C[C@H](CCC(=O)O)[C@H]1CC[C@H]2[C@@H]3CC[C@@H]4C[C@H](O)CC[C@]4(C)[C@H]3CC[C@]12C`, which Potency is on record?
Answer: inactive

Question: Which Potency does the source give for `O=C(O)c1ccccc1C(c1ccc(O)cc1)c1ccc(O)cc1` here?
Answer: inactive

Question: Which Potency does the source give for `O=C(O)c1ccc(O)cc1O` here?
Answer: inactive

Question: Which Potency does the source give for `CCCCCCCCCCCCCC(=O)O` here?
Answer: inactive

Question: With `CCCCCCCCCCCC(=O)O` as the compound, how does the Potency read?
Answer: inactive

Question: With `C=Cc1ccccc1Cl` as the compound, how does the Potency read?
Answer: inactive

Question: Which Potency does the source give for `C=CC(=C)CCC=C(C)C` here?
Answer: inactive

Question: With `CCCCCCCCO` as the compound, how does the Potency read?
Answer: inactive

Question: For `COc1ccc2nc(N)sc2c1`, which Potency is on record?
Answer: inactive

Question: With `O=NO` as the compound, how does the Potency read?
Answer: inactive

Question: Which Potency does the source give for `O=C1CCc2ccccc2O1` here?
Answer: inactive

Question: For `CC1=CC(C)(C)Nc2ccccc21`, which Potency is on record?
Answer: inactive

Question: With `CC1=C2[C@H](/C=C(\C)C(=O)O)CC[C@@H](C)[C@H]2CC1` as the compound, how does the Potency read?
Answer: inactive

Question: Which Potency does the source give for `COCC(=O)O` here?
Answer: inactive

Question: Which Potency does the source give for `c1ccccc1` here?
Answer: inactive

Question: For `CC(C)=CCCC(C)CCO` (stereo not given), which Potency is on record?
Answer: inactive

Question: For `COC(=O)CCCCC(=O)OC`, which Potency is on record?
Answer: inactive

Question: Which Potency does the source give for `CCCN(CCC)C(=O)SCC` here?
Answer: inactive
